Several values for one entry are separate records, joined by “and”; a condition that tells them apart may be missing. Identical values can stand only once. Records with an inconclusive call do not appear. Activity calls are given as the source filed them. Unless noted, calls follow the shape of the full dose curve.
Legend:
CRL-7250 = normal cell line; assay: qHTS assay to identify novel small-molecules to repurpose for Merkel cell carcinoma treatment (AID 1296009; active = well fitted inhibition curve with a large enough effect; also: nearly all actives have a fitted effect of over 60% in size); settings: MCC and control cell lines, CellTiter-Glo viability, 72 h; series mostly up to 92 µM
Method in brief: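 Viability readout: ATP luminescence (CellTiter-Glo) after 72 hr drug exposure at 37 degree celsius. Dose-response format was 8 points for NPC and 11 points for MIPE; data normalized to in-plate controls.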

[1] = qHTS for Inhibitors of the Functional Ribonucleoprotein Complex (vRNP) of Lassa (LASV) Arenavirus: LASV Primary Screen - GLuc reporter signal (AID 1347082; calls by dose curve; tested in HEK293 reporter line; also: nearly all actives have a fitted effect of over 60% in size; also: potency is read from the fitted curve at half-maximal effect)
[2] = qHTS for Inhibitors of the Functional Ribonucleoprotein Complex (vRNP) of Lassa (LASV) Arenavirus: Viability assay - alamar blue signal for LASV Primary Screen (AID 1347083; calls by dose curve; tested in HEK293 reporter line; also: nearly all actives have a fitted effect of over 80% in size; also: potency is read from the fitted curve at half-maximal effect)
[3] = qHTS for Inhibitors of the Functional Ribonucleoprotein Complex (vRNP) of Lymphocytic Choriomeningitis Arenaviruses (LCMV): Viability assay - alamar blue signal for LCMV Primary Screen (AID 1347085; calls by dose curve; tested in HEK293 reporter line; also: nearly all actives have a fitted effect of over 80% in size; also: potency is read from the fitted curve at half-maximal effect)
[4] = target: Nucleoprotein (Lymphocytic choriomeningitis virus (strain Armstrong)) (UniProt P09992); assay: qHTS for Inhibitors of the Functional Ribonucleoprotein Complex (vRNP) of Lymphocytic Choriomeningitis Arenaviruses (LCMV): LCMV Primary Screen - GLuc reporter signal (AID 1347086); also: nearly all actives have a fitted effect of over 70% in size; also: potency is read from the fitted curve at half-maximal effect
[5] = Primary qHTS for inhibitors of SARS-S pseudo-typed particle cell entry (AID 1479145); also: nearly all actives have a fitted effect of over 45% in size
[6] = Primary qHTS for Huh7 cytotoxicity: counterscreen for inhibitors of MERS-S pseudotyped particle cell entry (AID 1479147); settings: outcome: dose series up to 57.1 µM unless noted
[7] = Primary qHTS for inhibitors of MERS-S pseudo-typed particle cell entry (AID 1479149); also: nearly all actives have a fitted effect of over 60% in size
[8] = Primary qHTS for Vero E6 cytotoxicity: counterscreen for inhibitors of SARS-S pseudo-typed particle cell entry (AID 1479150); settings: outcome: dose series up to 57.1 µM unless noted
[9] = Cytotoxicity counterscreen for inhibitors of SARS-CoV-2 cell entry (AID 1645845); also: nearly all actives have a fitted effect of over 50% in size
Method in brief: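 After a 15 min room-temperature ATPLite 1step step, luminescence reflected ATP remaining in HEK293-ACE2 cells exposed to compound for 1 h plus 48 h at 37 C, with percent activity set by cell and no-cell controls.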

[10] = Primary qHTS to identify inhibitors of SARS-CoV-2 cell entry (AID 1645846); settings: activity change, negative = inhibition: at 57.1 µM (top of the series) unless noted; also: nearly all actives have a fitted effect of over 45% in size; also: potency is read from the fitted curve at half-maximal effect
Method in brief: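 Entry measured by luciferase signal 48 h after adding SARS-CoV-2-S pseudotyped MLV particles to HEK293-ACE2 cells preincubated 1 h with compounds. Normalisation: bald particles and spike particles.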

[11] = VSVG counterscreen qHTS to identify inhibitors of SARS-CoV-2 cell entry (AID 1645847); also: potency is read from the fitted curve at half-maximal effect; nearly all actives have a fitted effect of over 65% in size
Method in brief: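 Luminescence read after 48 h infection at 37 C with VSV-G-pseudotyped MLV particles, following 1 h compound exposure of Expi293F cells stably expressing human ACE2; scaled between bald particle and VSV-G particle wells.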

[12] = Confirmatory qHTS for activators (rescue) of SARS-CoV-2 Cytopathic Effect (CPE) (AID 1508606); also: nearly all actives have a fitted effect of over 70% in size; also: potency is read from the fitted curve at half-maximal effect
[13] = Confirmatory qHTS for VERO E6 Cytotoxicity Assay: Counterscreen for SARS-CoV-2 CPE Assay (AID 1508605); also: nearly all actives have a fitted effect of over 60% in size

Nucleoprotein (Lymphocytic choriomeningitis virus (strain Armstrong)), sequence (P09992 whole entry, looked up): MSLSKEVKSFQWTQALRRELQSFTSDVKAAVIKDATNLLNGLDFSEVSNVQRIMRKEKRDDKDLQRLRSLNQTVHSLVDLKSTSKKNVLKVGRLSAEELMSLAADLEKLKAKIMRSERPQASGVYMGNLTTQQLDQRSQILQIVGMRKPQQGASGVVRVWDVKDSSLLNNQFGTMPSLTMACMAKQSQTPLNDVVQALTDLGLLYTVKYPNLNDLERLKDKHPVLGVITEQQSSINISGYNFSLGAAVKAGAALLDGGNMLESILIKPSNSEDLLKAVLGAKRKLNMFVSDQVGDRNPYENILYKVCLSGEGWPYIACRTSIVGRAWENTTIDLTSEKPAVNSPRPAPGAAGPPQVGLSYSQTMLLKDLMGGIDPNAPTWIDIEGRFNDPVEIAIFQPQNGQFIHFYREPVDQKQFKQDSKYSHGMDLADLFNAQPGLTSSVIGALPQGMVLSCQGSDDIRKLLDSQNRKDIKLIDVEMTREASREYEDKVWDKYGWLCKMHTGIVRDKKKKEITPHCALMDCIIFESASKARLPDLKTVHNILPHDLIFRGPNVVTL

CC1CCC2C(C)(C)C(O)CCC2(C)C12Cc1c(O)cc3c(c1O2)CN(C(CCCN=C(N)N)C(=O)O)C3=O (stereo unspecified)
inactive: Potency (CRL-7250)

O=C(NCc1ccccc1)[C@H](Cc1ccccc1)NC(=O)[C@@H]1O[C@@H]1C(=O)NCCc1ccc(O)cc1
inactive: Potency [1] | Potency [2] | Potency [3] | Potency (CRL-7250)

C[C@@H]1CC[C@]2(C(=O)OC3OC(CO)C(O)C(O)C3O)CC[C@]3(C)C(=CCC4[C@@]5(C)CC[C@H](O)[C@](C)(C(=O)O)C5CC[C@]43C)C2[C@]1(C)O (stereo partly specified)
inactive: Potency (CRL-7250)

CCOC(=O)O[C@]1(C(=O)OCCl)CC[C@@H]2[C@H]3CCC4=CC(=O)C=C[C@]4(C)[C@@H]3[C@@H](O)C[C@@]21C
inactive: Potency [1] | Potency [2] | Potency [3] | Potency [4] | Potency (CRL-7250)

NC(=O)NN=Cc1ccc([N+](=O)[O-])o1
inactive: Potency [1] | Potency [2] | Potency [3] | Potency [4] | Potency (CRL-7250)

O=C1Nc2ccc(I)cc2C1=Cc1cc(Br)c(O)c(Br)c1
inactive: Potency [1] | Potency [2] | Potency [3] | Potency [4] | Potency (CRL-7250)

CNC[C@@H](O)[C@@H](O)[C@H](O)[C@H](O)CO
inactive: Potency [1] | Potency [2] | Potency [3] | Potency [4] | Potency (CRL-7250)

C[C@@H]1O[C@@H](O[C@H]2[C@H](OC(=O)[C@]34CCC(C)(C)C[C@H]3C3=CCC5[C@@]6(C)C[C@H](O)[C@H](O[C@@H]7O[C@H](CO)[C@@H](O[C@H]8OC[C@](O)(CO)[C@H]8O)[C@H](O)[C@H]7O)[C@@](C)(CO)C6[C@H](O)C[C@@]5(C)[C@]3(C)C[C@H]4O)OC[C@H](O)[C@@H]2O)[C@H](O)[C@H](O)[C@H]1O[C@@H]1OC[C@@H](O)[C@H](O[C@@H]2OC[C@](O)(CO)[C@H]2O)[C@H]1O (stereo partly specified)
inactive: outcome (CRL-7250) inactive [at 9.27 µM]

COCC1OC(n2cnc3c(=O)[nH]cnc32)C(O)C1O (stereo unspecified)
inactive: Potency (CRL-7250)

C[C@@H]1CCO[C@H]2Cn3cc(C(=O)NCc4ccc(F)cc4F)c(=O)c(O)c3C(=O)N12
active: Potency [11] 0.0076 µM
-84%: activity change, negative = inhibition [10]
inactive: Potency [1] | Potency [2] | Potency [3] | Potency [4] | Potency [5] | outcome [6] | Potency [7] | outcome [8] | Potency [9] | Potency (CRL-7250)

CC1COC2(CCN(c3nc(=O)c4cc(C(F)(F)F)cc([N+](=O)[O-])c4s3)CC2)O1 (stereo unspecified)
inactive: Potency [1] | Potency [2] | Potency [3] | Potency [4] | Potency [9] | Potency (CRL-7250)

CC(=O)C1=C(O)C=C2Oc3c(C(C)=O)c(O)c(C)c(O)c3C2(C)C1=O (stereo unspecified)
inactive: Potency [1] | Potency [2] | Potency [3] | Potency [4] | Potency (CRL-7250)

CN1CCC(COc2cnc(-c3cccc(Cn4nc(-c5cccc(C#N)c5)ccc4=O)c3)nc2)CC1
inactive: Potency [9] | Potency (CRL-7250)
active: Potency [1] 5.44 µM | Potency [2] 0.153 µM | Potency [3] 0.0611 µM | Potency [4] 0.685 µM

CN(C)CC(=O)N1CCC(c2ccc(NC(=O)c3ncc(C#N)[nH]3)c(C3=CCCCC3)c2)CC1
inactive: Potency [1] | Potency [2] | Potency [3] | Potency [4] | Potency [9] | Potency (CRL-7250)

O=C(C[C@@H]1CC=CCCC(=O)O[C@H](c2ccccc2)CNC1=O)NCc1ccc(Cl)cc1
inactive: Potency [1] | Potency [2] | Potency [3] | Potency [4] | Potency (CRL-7250)

CC(C(C)N1CC(=O)NC(=O)C1)N1CC(=O)NC(=O)C1 (stereo unspecified)
inactive: Potency [1] | Potency [2] | Potency [3] | Potency [4] | Potency [9] | Potency (CRL-7250)

N#Cc1ccc(Oc2ccc3c(c2)COB3O)cc1
-3.74%: activity change, negative = inhibition [10]
inactive: Potency [1] | Potency [2] | Potency [3] | Potency [4] | outcome [6] | Potency [7] | Potency [9] | Potency [10] | Potency (CRL-7250)

O=C(O)CCn1c2c(c3ccccc31)C[C@H](NS(=O)(=O)c1ccc(F)cc1)CC2
-25.2% and -23.3%: activity change, negative = inhibition [10]
inactive: Potency [1] | Potency [2] | Potency [3] | Potency [4] | Potency [5] | outcome [6] | Potency [7] | outcome [8] | Potency (CRL-7250)

CCc1nc(-c2cccc(C)c2)c(-c2ccnc(NC(=O)c3ccccc3)c2)s1
active: Potency [10] 25.1 µM
inactive: Potency [1] | Potency [2] | Potency [3] | Potency [4] | Potency [12] | Potency [9] | Potency (CRL-7250)

Cc1ccccc1-n1c(Cn2nc(-c3cccc(O)c3)c3c(N)ncnc32)nc2cccc(C)c2c1=O
active: Potency [1] 19.3 µM | Potency [2] 6.11 µM | Potency [3] 4.32 µM | Potency [4] 3.85 µM
inactive: Potency [9] | Potency (CRL-7250)

CCOC(=O)c1c(CSc2ccccc2)n(C)c2cc(Br)c(O)c(CN(C)C)c12
inactive: Potency [1] | Potency [2] | Potency [3] | Potency [4] | Potency [13] | Potency [9] | Potency (CRL-7250)
active: Potency [12] 11.2 µM

CC(C)(Cc1ccc2ccccc2c1)NC[C@@H](O)COc1cccc(Cl)c1C#N
inactive: Potency [1] | Potency [2] | Potency [3] | Potency [4] | Potency (CRL-7250)

COc1cc([C@H]2Oc3cc([C@H]4Oc5cc(O)cc(O)c5C(=O)[C@H]4O)ccc3O[C@H]2CO)ccc1O
inactive: Potency [1] | Potency [2] | Potency [3] | Potency [4] | Potency (CRL-7250)

From PubChem BioAssay (NCATS)
